Screening data: PubChem, Sanford-Burnham Center for Chemical Genomics
Compounds with a hit are over-represented: about 28% of the library has one in this group of screens.
CYP2C9 act: activators of human CYP2C9; P11712; activation factor at 5 µM; actives 1.4% (n = 96,000); recombinant CYP2C9, luciferin-H conversion, luminescence; stronger effect = higher value; factor 1 = untreated enzyme, 0 = blocked;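 active means activation factor of 2 or more for CYP2C9 at a 5 µM dose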;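 further: 0 = sulfaphenazole-blocked wells and 1 = vehicle-only wells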
Mac1 fbg enh: enhancers of human CD11b/CD18 binding to fibrinogen. activation, % at 10 µM. K562 CD11b/CD18 adhesion to fibrinogen, ATPlite luminescence. actives 0.07% (n = 93,000);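 active means 10 µM primary screen giving 50% or more activity, confirmed by 40% or more on retest at that dose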
CYP2C19 activ: cytochrome P450 2C19 (human) activation. P33261. 96,000 tested, under 10 active. activation factor at 5 µM. recombinant CYP2C19, luciferin-H EGE luminescence; stronger effect = higher value; 0 = fully inhibited enzyme, 1 = untreated enzyme;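 active means activation factor of at least 2 at 5 µM in the primary screen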;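 further: 0 = wells with 2.5 mM tranylcypromine and 1 = vehicle-only wells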
Target sequence (P33261 whole entry, looked up): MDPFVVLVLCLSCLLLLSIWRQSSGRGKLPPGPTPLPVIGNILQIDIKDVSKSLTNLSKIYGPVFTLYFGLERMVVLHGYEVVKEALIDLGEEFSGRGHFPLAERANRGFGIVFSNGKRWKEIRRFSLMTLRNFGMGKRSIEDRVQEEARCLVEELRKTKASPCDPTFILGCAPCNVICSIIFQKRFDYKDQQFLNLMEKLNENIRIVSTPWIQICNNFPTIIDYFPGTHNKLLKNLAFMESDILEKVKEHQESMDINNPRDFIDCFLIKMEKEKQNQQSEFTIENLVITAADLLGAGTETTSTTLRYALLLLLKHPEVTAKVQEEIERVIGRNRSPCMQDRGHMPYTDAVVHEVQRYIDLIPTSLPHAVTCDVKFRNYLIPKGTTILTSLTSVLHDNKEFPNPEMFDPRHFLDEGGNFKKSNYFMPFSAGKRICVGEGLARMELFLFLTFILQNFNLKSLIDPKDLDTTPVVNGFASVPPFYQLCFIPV
CYP2C9 inh: inhibitors of human CYP2C9. P11712. CYP2C9 Supersomes, luciferin-H conversion, luminescence. inhibition, % at 5 µM. actives 20% (n = 96,000). AID 777;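 active means blocking of liver enzyme CYP2C9 beyond about 50% at 5 µM, limit read from the data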
Mac1 fbg inh: inhibitors of human CD11b/CD18 binding to fibrinogen; K562 CD11b/CD18 adhesion to fibrinogen, ATPlite luminescence; Mn2+ added to activate the integrin; actives 0.54% (n = 93,000); inhibition, % at 10 µM; P05107+P11215; AID 1497;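 active means primary inhibition of 50% or more at 10 µM, then 40% or more on retest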
CYP2C19 inhib: inhibitors of human CYP2C19; P33261; CYP2C19 Supersomes, luciferin-H EGE luminescence, 30 min; inhibition, % at 5 µM; actives 21% (n = 96,000); AID 778;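 active means CYP2C19 inhibition above a set limit at 5 µM in the primary screen, cut at about 50% in these data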;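 further: plate controls were negative control wells for no effect and 2.5 mM tranylcypromine positive control for full effect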
The depositor's hits bear a star; / = no result given.

SMILES	CYP2C9 act	Mac1 fbg enh	CYP2C19 activ	CYP2C9 inh	Mac1 fbg inh	CYP2C19 inhib
CCc1c(C(=O)Nc2cc(C)ccc2OC)[nH]c(C)c1C(C)=O	0.7	4	0.4	35	2	55*
COc1ccc(C2=NO[C@@H]3[C@@H]4C[C@@H]([C@H]5C(=O)N(c6ccc7c(c6)OCO7)C(=O)[C@@H]45)[C@H]23)cc1OC	/	1	/	/	15	/
CCc1cccc(C)c1NC(=O)C1=C(C(=O)O)CCCC1	1.1	-1	0.9	-15	-6	6
COc1ccccc1CNC(=O)Nc1cccs1	0.6	2	0.1	41	7	88*
O=C(CCCn1c(SCC(=O)NCC2CCCO2)nc2ccccc2c1=O)NCC1CCCO1 (configuration not stated)	0.6	-3	0.8	44	-9	24
Cc1ccc(SCc2[nH]nc3c2C(c2cccnc2)C(C#N)=C(N)O3)cc1 (configuration not stated)	0.2	3	0.7	78*	-5	31
Cc1cc(C)c(C#N)c(SCCS(=O)(=O)c2ccc(C(C)(C)C)cc2)n1	0.1	1	0.3	89*	25	70*
Cc1cccc2cc(CN(Cc3ccc(F)cc3)C(=O)N(C)C)c3nnnn3c12	0.6	-2	0.7	39	1	30
COc1ccccc1CNC(=O)C1CCN(S(=O)(=O)c2c(C)noc2C)CC1	2*	-2	1	-99	2	0
O=C(NC1CC2CCCC(C1)N2S(=O)(=O)c1ccccc1)c1ccccc1 (configuration not stated)	0.7	5	0.4	32	36	63*
Cc1cc(C)cc(N(C(=O)C(F)(F)F)C(C(=O)NC2CCCCC2)c2cccs2)c1 (configuration not stated)	0.8	/	0.9	16	/	9
COc1ccccc1N1C(=O)CCC1(C#N)c1ccccc1 (configuration not stated)	1	0	1	4	-2	3
CCCOC(=O)c1ccc(Oc2c(-c3ccc(OCC)cc3O)n[nH]c2C)cc1	0	2	0.2	98*	24	84*
O=C(N1CCOCC1)N1CCN(S(=O)(=O)N2CCCCC2)CC1	0.9	96	0.9	6	-1	10
CCOC(=O)N1CCN(S(=O)(=O)c2ccc(Br)s2)CC1	0.2	3	0.1	81*	-2	88*
C/C(N)=C(/C#N)C(=O)CSc1nnc(Cc2ccccc2F)n1N	1	-2	0.6	-2	-9	42
O=C(c1ccc(C#CC2(O)CCCCC2)cc1)N1CCN(C(c2ccccc2)c2ccccc2)CC1	0.3	48	0.6	68*	-21	39
O=C(Nc1cccc(C(F)(F)F)c1)/C(=C/c1ccco1)NC(=O)c1cccs1	0.9	-6	0.7	13	-12	34
Cc1ccc(S(=O)(=O)NC(C)(C)CSc2nnc(N)s2)cc1	0.2	-2	0	80*	15	99*
CC(C)Oc1cccc(-c2cc(C(=O)N3CCN(c4ncccn4)CC3)c3ccccc3n2)c1	0.2	-4	0.7	84*	48	29
CCOc1ccc(C(NC(=O)/C=C/c2ccco2)c2ccc(OC)c(OC)c2)cc1 (configuration not stated)	/	12	/	/	0	/
C/C(N)=C(/C#N)C(=O)CN1CCCCC1	1.2	-5	1.1	-18	-6	-11
O=S(=O)(c1ccccc1)N1CCN(c2ncnc3sc(-c4ccccc4)cc23)CC1	0.1	-3	0.2	93*	-1	82*
Cc1cc(C(=O)COC(=O)c2n[nH]c3ccccc23)c(C)n1C	1.6	-1	0.6	-63	-4	43
CCOc1ccc(CCNC(=O)C2CCC(=O)N2C2CCCCC2)cc1OCC (configuration not stated)	0.8	/	0.4	20	/	64*
SMILES	CYP2C9 act	Mac1 fbg enh	CYP2C19 activ	CYP2C9 inh	Mac1 fbg inh	CYP2C19 inhib
Cc1ccc(CNC(=O)Cc2cccs2)cc1	1	-1	0.1	-4	5	90*
Nc1ccc(-c2nc3ccccc3[nH]2)cc1	1.1	0	1.1	-11	-55	-8
COC(=O)c1cc2oc(C)cc2n1CC(=O)N(C)c1ccccc1	0.8	3	0.4	19	-18	64*
C=CCNC(=O)CN(c1ccc(OC)cc1OC)S(C)(=O)=O	1	-2	0.8	-5	-5	17
O=C(CSc1nccc(=O)[nH]1)Nc1ccc(Br)c(Cl)c1	0.2	-11	0.7	79*	10	34
CON(c1nc(N(C)C)nc(N(C)C)n1)S(=O)(=O)c1ccccc1Cl	0.8	/	0.5	17	/	49
O=C(NNS(=O)(=O)c1ccccc1)c1sccc1-n1cccc1	0.7	/	0.6	34	/	40
CCCc1ccc(OCc2ccc(C(=O)OC)o2)c(OC)c1	0.6	-2	0.6	41	4	36
Cc1ccc2cc(CN(Cc3ccc4c(c3)OCO4)Cc3nnnn3Cc3ccco3)c(=O)[nH]c2c1C	0.2	1	0.1	80*	12	86*
Cc1cc(C)cc(N2C(=O)CSC2c2cccs2)c1 (configuration not stated)	1.2	0	0.4	-17	6	58*
CCOC(=O)C1=C(C)NC(C)=C(C(=O)OCC)C1C(=O)OCC(=O)N1CCc2ccccc2C1	0.2	4	0.4	79*	-9	56*
Cc1cc[n+](-c2nc3ccccc3nc2[N-]S(=O)(=O)c2cccs2)cc1C	/	3	/	/	-6	/
O=C(Nc1ccc(N2CCN(C(=O)c3ccc(Cl)cc3)CC2)cc1)c1cccnc1	0.9	/	0.8	10	/	17
CCOC(=O)CN(C(=O)c1ccccc1)c1ccccc1C	0.7	0	0.8	30	-24	19
CC(Sc1nnc(Cc2cccs2)n1C1CCCCC1)C(=O)N1CCc2ccccc21 (configuration not stated)	0.2	0	0.2	76*	4	78*
CCOC(=O)C1=C(C)NC2=C(C1c1ccc([N+](=O)[O-])cc1)S(=O)(=O)c1ccccc12 (configuration not stated)	0.4	-1	0.9	62*	-15	6
COc1ccccc1N1CCN(C(=O)Nc2cccc(Cl)c2)CC1	1.2	-1	0.7	-18	-20	33
